Measurements published in PubChem BioAssay (NCATS).
Inconclusive results are not listed. Active and inactive are the calls of the source. Unless noted, the call rests on the fitted dose curve; in most records, active means well fitted curve in the direction sought with a large enough effect; inconclusive means small, poorly fitted or top-dose-only effect, or another doubt; inactive means no such curve, though single readings can be large; an effect the other way counts as inactive or inconclusive.

What was measured:
[1] = qHTS for Activators of p53 Stress Response Pathway screened against the NCATS CANVASS Library (AID 1347388); further: potency means the concentration at half of the fitted maximal effect
How it was run: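 p53RE-bla HCT-116 cells (4000/well) were plated 5 h at 37C, exposed to compounds for 16 h at 37C over an 11-point concentration series, then loaded with CCF4 for 2 h at room temperature; 460/530 nm emission ratio read.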

[2] = qHTS assay for small molecule disruptors of mitochondrial membrane potential screened against the NCATS CANVASS Library (AID 1347389); further: series mostly up to about 46 µM; on the % scale 0 is the no-effect control and ±100 the full control effect; nearly all actives have a fitted effect of over 60% in size
How it was run: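 HepG2, 2,000 cells/well, attached overnight; compound 1 hr, 37C, 5% CO2; Mito-MPS dye 30 min, 37C; fluorescence 535 nm (monomer) and 590 nm (aggregate); decreased 590/535 ratio = depolarization.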

[3] = Secretion counterscreen for inhibitors of the SERCaMP assay screened against the NCATS CANVASS Library (AID 1347390);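 further: light from luciferase secreted into medium read as a measure of general secretion; series mostly up to about 77 µM; on the % scale 0 is the no-effect control and ±100 the full control effect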
How it was run: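 Counterscreen identifying compounds that disrupt secretion, using SH-SY5Y cells with a constitutively secreted Gaussia luciferase reporter. A 20 h compound exposure (top 77 uM) precedes luminescent detection with coelenterazine.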

[4] = qHTS for activators of dead-cell proteases activity screened against the NCATS CANVASS Library (AID 1347392);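 further: luminescence from protease leaking out of membrane-damaged cells cleaving impermeant substrate; 0% is about no effect; rising signal means more cytotoxicity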
How it was run: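 HepG2 cells (2000/well) attached 18 h at 37C, then exposed 5 h to compounds (11-point qHTS). Dead-cell protease activity read as luminescence from cell-impermeant AAF-aminoluciferin substrate after 15 min at room temperature.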

[5] = qHTS for inhibitors of Wild type Zika virus screened against the NCATS CANVASS Library (AID 1347396);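 further: ATP luminescence of surviving cells so rescue from viral cell killing; series mostly up to about 46 µM; on the % scale 0 is the no-effect control and ±100 the full control effect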
How it was run: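 Protection against wild-type Zika cytopathic effect is measured in African green monkey Vero 766 cells exposed to an 11-point compound series. Surviving cells are quantified by CellTiter Glo luminescence after 72 h.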

[6] = Redox Reaction Profiling qHTS: Assay Interference Panel against the NCATS CANVASS Library (AID 1347401);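 further: 100% = activation by 2 µM chloranil control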
How it was run: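 Resazurin (5 uM) conversion to resorufin measured with 200 uM DTT in 50 mM HEPES pH 7.3, 50 mM NaCl. Compounds tested in 11-point qHTS series. Fluorescence (ex 525/em 598 nm) read before and after 15 min dark incubation.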

[7] = Validation screen for small molecules that induce DNA re-replication in MCF 10A normal breast cells (AID 463097); further: 0% is about no effect; nearly all actives have a fitted effect of over 60% in size
How it was run: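 DNA re-replication was detected as a rise in nuclei with elevated Hoechst fluorescence after a 48 hr compound exposure of MCF 10A cells at 37 C.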

[8] = target: M-phase phosphoprotein 8 (Homo sapiens) (UniProt Q99549); assay: qHTS Validation Assay for Inhibitors for MPP8 Chromodomain Interactions with Methylated Histone Tails (AID 488949);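 further: AlphaScreen signal from MPP8 chromodomain bound to biotinylated H3K9me3 peptide; top concentration of the series differs between compounds; on the % scale 0 is the no-effect control and ±100 the full control effect; nearly all actives have a fitted effect of over 55% in size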
M-phase phosphoprotein 8 (Homo sapiens), sequence (Q99549 whole entry, looked up): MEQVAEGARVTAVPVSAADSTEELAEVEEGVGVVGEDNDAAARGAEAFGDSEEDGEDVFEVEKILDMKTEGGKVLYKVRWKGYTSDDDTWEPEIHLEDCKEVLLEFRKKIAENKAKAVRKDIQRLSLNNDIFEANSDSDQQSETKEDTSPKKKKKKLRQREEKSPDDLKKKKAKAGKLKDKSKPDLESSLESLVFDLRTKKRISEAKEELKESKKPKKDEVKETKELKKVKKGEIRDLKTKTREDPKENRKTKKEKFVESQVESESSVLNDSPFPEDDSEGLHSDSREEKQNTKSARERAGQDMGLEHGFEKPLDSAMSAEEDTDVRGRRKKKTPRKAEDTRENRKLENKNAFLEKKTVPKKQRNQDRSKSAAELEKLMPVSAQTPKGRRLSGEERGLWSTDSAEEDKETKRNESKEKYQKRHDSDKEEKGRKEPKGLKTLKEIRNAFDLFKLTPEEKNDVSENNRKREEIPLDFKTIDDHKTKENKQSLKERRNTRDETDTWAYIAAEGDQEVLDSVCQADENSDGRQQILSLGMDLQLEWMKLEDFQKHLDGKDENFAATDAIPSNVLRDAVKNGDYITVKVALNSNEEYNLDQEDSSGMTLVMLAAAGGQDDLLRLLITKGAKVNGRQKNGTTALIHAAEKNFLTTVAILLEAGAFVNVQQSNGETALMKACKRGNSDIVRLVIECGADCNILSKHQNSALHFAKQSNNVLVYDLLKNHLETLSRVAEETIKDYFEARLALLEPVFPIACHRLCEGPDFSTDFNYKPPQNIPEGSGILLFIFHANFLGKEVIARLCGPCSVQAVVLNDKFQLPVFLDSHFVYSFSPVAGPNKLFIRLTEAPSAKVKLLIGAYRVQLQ
How it was run: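 Disruption of the preformed MPP8–trimethyl-H3K9 peptide complex (both 50 nM, 30 min, RT) is measured after 30 min compound exposure, using AlphaScreen proximity beads; aurintricarboxylic acid titration serves as plate control.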

[9] = target: Cytochrome P450 1A2 (Homo sapiens) (UniProt P05177); assay: p450-cyp1a2 (AID 410; calls by dose curve;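 further: -100% = full effect of reference inhibitor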)
Cytochrome P450 1A2 (Homo sapiens), sequence (P05177 whole entry, looked up): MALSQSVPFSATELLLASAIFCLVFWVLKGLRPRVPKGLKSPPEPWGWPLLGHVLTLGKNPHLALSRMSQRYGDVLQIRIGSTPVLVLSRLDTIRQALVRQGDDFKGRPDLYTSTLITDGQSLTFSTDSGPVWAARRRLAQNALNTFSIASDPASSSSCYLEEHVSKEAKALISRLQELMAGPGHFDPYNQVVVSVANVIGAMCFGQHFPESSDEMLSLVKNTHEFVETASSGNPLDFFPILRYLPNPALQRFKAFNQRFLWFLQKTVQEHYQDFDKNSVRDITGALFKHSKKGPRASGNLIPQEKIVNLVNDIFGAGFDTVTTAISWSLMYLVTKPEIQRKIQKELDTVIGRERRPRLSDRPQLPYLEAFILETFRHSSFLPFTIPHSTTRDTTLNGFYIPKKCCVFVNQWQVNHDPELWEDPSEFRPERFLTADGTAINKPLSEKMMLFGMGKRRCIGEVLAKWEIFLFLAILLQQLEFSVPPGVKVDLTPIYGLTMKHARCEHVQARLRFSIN
How it was run: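 Luminescent readout of luciferin formed from Luciferin-ME by human CYP1A2; data normalized against complete inhibition by 57 uM furafylline. Enzyme 20nM, substrate 100uM at Km, 100mM KPO4 buffer, 60 min reaction at room temperature.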

[10] = target: Glucocorticoid receptor (Homo sapiens) (UniProt P04150); assay: GR-GFP Redistribution (AID 450;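 active means compounds whose dose series gives a full or clear partial fitted curve of increased nuclear translocation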; further: potency means the concentration at half of the fitted maximal effect); settings: U2OS GR-GFP nuclear translocation, laser cytometry, 2 h
Glucocorticoid receptor (Homo sapiens), sequence (P04150 whole entry, looked up): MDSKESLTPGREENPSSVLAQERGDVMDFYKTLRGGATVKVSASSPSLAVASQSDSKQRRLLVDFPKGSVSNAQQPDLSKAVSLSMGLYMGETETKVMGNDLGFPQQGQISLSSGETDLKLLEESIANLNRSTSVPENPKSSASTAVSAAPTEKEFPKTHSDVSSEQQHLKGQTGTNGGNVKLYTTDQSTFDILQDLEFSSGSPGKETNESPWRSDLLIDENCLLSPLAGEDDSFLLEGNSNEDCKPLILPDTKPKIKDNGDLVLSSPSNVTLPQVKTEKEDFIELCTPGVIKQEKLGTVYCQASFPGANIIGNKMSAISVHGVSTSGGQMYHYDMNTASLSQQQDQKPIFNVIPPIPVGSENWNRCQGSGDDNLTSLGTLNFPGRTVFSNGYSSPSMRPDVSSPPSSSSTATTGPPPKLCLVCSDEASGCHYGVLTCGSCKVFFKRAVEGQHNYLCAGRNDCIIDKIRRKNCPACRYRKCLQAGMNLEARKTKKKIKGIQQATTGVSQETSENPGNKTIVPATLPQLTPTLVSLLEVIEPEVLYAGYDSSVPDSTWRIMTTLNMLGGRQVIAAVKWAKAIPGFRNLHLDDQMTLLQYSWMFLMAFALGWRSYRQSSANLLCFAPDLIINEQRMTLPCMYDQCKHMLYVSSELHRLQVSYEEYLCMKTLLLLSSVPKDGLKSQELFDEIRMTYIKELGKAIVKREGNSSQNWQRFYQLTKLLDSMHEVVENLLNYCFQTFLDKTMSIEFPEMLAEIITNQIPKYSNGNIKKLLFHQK

[11] = target: 3',5'-cyclic-AMP phosphodiesterase 4B (Homo sapiens) (UniProt Q07343); assay: qHTS Assay for Inhibitors of PDE-IV (AID 607; active means well fitted activation curve with a large enough effect in the main read-out, with a control signal flat, not every such curve was filed as active; further: % of control where 0% means no effect)
3',5'-cyclic-AMP phosphodiesterase 4B (Homo sapiens), sequence (Q07343 whole entry, looked up): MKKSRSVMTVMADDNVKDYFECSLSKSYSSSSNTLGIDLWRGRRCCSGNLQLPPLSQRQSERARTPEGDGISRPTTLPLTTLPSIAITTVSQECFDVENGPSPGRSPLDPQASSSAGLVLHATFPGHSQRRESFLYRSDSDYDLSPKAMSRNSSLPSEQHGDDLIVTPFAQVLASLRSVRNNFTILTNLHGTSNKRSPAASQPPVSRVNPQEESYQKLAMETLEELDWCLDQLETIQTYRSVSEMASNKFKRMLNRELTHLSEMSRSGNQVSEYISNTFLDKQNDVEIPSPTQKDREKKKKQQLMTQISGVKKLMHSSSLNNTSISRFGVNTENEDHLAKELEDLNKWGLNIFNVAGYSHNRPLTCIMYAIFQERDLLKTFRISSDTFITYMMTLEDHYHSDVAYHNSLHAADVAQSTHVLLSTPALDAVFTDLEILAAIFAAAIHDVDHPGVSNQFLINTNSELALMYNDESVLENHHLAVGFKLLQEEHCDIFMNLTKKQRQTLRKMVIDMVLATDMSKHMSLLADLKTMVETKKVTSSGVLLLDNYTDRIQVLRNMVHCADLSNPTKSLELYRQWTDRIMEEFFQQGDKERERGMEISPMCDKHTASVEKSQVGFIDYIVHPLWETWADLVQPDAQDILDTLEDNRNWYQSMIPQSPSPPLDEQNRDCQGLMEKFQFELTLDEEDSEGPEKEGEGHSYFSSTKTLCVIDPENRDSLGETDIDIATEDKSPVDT
How it was run: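 The readout is membrane depolarisation from a cAMP-sensing CNG channel, detected with a potential dye at ex 535/em 590. Cells were HEK293-derived (endogenous PDE-IV) at 1000 cells/well, titrated up to 22.9 uM final.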

[12] = qHTS for differential inhibitors of proliferation of Plasmodium falciparum line 7G8 (AID 1815);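 further: potency means the concentration at half of the fitted maximal effect; parasite growth measured after three days of incubation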
[13] = qHTS for differential inhibitors of proliferation of Plasmodium falciparum line HB3 (AID 1886); settings: Potency: Plasmodium falciparum HB3 proliferation inhibition;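 further: parasites grown with compound for 72 h before SYBR Green readout; plate controls were vehicle for no effect and reference inhibitor for full effect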
[14] = target: Transient receptor potential cation channel subfamily V member 1 (Homo sapiens) (UniProt Q8NER1); assay: HTS Assay for Compounds that Act as Enhancers of the Vanilloid Receptor 1 (AID 488979); further: 0% is about no effect
Transient receptor potential cation channel subfamily V member 1 (Homo sapiens), sequence (Q8NER1 whole entry, looked up): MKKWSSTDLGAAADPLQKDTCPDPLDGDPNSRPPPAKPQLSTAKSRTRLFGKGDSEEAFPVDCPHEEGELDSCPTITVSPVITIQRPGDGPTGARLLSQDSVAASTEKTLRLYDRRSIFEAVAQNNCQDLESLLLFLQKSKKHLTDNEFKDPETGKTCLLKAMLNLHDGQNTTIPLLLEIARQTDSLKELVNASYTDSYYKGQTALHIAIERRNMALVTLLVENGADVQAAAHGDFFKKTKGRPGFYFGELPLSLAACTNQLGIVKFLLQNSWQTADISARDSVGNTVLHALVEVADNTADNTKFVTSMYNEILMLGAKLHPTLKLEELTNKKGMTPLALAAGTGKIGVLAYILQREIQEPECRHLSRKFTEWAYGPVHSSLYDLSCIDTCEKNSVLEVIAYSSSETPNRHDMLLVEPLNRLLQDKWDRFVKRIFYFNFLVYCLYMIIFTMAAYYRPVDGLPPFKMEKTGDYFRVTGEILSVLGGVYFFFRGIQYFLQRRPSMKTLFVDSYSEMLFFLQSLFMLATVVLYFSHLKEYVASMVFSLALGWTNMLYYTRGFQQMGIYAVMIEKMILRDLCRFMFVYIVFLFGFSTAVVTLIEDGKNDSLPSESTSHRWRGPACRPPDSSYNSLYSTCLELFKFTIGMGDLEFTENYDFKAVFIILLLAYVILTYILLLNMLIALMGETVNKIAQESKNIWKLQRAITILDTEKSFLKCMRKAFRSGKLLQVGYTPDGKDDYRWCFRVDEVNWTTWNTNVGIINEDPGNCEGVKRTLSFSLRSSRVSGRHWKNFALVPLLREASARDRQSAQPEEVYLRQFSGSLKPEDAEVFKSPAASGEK
How it was run: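 TRPV1-expressing cells loaded with Fluo-8 calcium dye; compounds added and calcium influx read kinetically for 3 min (agonist phase), then capsaicin at EC20 added and read 2 min more for enhancement. Fluorescence ex 480/em 520 nm.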

[15] = target: Thyrotropin receptor (Homo sapiens) (UniProt P16473); assay: qHTS Assay for Antagonists of the Thyroid Stimulating Hormone Receptor (AID 488980); further: series mostly up to about 58 µM; 0% is about no effect
How it was run: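 Cells expressing human TSHR (HEK293) are dispensed in HBSS/HEPES containing 70 uM RO 20-1724, compound is added, then TSH at EC80 (4 nM final). Antibody in lysis buffer follows, 30 minutes at room temperature before HTRF detection.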

[16] = target: Thyrotropin-releasing hormone receptor (Homo sapiens) (UniProt P34981); assay: qHTS for Small Molecule Agonists and Allosteric Enhancers of Human TRH Receptor: Validation Screen for Agonists (AID 493127;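 active means calcium activation more than 3 SD above the typical response in the agonist read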;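 further: intracellular calcium rise by fluo-8 fluorescence before TRH EC20 addition; 0% is about no effect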); settings: TRH receptor agonist cell assay; at 2 µM; stronger effect = higher value
Thyrotropin-releasing hormone receptor (Homo sapiens), sequence (P34981 whole entry, looked up): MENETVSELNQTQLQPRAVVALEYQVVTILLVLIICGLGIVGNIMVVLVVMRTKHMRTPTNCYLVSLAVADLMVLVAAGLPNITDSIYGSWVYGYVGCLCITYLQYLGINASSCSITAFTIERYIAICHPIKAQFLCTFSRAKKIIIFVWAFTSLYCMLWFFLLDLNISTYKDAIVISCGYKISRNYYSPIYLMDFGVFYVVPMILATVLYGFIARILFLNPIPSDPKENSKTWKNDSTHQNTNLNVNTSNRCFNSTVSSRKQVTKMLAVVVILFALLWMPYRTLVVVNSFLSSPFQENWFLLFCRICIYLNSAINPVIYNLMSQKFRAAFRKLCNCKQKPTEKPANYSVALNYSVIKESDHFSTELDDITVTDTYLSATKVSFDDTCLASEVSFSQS
How it was run: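 Cells 2000/well, 10% FCS, 18 h 33.5C/5% CO2 → fluo-8 Ca dye, RT 30 min–1.5 h → FDSS baseline 10 × 1 s → compound added → 230 cycles (1 s/cycle) agonist mode. TRH controls.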

[17] = target: DNA dC->dU-editing enzyme APOBEC-3G (Homo sapiens) (UniProt Q9HC16); assay: qHTS for inhibitors of Vif-A3G interactions: Validation (AID 588379); further: 0% is about no effect
DNA dC->dU-editing enzyme APOBEC-3G (Homo sapiens), sequence (Q9HC16 whole entry, looked up): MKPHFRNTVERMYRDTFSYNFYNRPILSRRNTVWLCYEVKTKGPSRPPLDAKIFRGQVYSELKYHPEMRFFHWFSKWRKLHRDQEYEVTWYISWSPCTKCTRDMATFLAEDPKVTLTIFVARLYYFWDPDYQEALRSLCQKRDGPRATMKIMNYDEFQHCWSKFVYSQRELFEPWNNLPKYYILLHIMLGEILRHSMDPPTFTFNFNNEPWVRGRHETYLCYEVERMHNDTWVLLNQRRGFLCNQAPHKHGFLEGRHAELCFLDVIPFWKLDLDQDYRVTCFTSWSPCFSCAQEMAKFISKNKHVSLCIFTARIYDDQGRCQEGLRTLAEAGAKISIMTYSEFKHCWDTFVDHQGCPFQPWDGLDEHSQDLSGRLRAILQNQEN
How it was run: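 HeLa cells stably expressing Vif and A3G-eYFP, 700 cells/well, incubated overnight at 37 deg C, then exposed to compound overnight at 37 deg C. Inhibition of Vif-mediated degradation read as increased yellow fluorescence (Ex 488/Em 500-530) by laser-scanning cytometry.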

[18] = target: Androgen receptor (Homo sapiens) (UniProt P10275); assay: qHTS assay for small molecule agonists of androgen receptor signaling (AID 588515; active means well fitted curve in the direction sought with a large enough effect in the signal ratio, with a control signal flat; the % refers to the signal ratio; further: on the % scale 0 is the no-effect control and ±100 the full control effect); settings: AR-UAS-bla HEK293, beta-lactamase ratio, agonist 16 h; stronger effect = higher value
How it was run: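 EC50 and efficacy came from Hill fits of titrations (up to 92 uM) normalized to 30 nM R1881 as 100% and DMSO as 0%. Compound exposure was 16 h at 37 C on AR-UAS-bla HEK293 cells, with a 405/460/530 nm CCF4 fluorescence read.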

[19] = target: Thyroid hormone receptor beta (Homo sapiens) (UniProt P10828); assay: qHTS assay for small molecule agonists of thyroid hormone receptor beta signaling (AID 588545; calls by dose curve)
Thyroid hormone receptor beta (Homo sapiens), sequence (P10828 whole entry, looked up): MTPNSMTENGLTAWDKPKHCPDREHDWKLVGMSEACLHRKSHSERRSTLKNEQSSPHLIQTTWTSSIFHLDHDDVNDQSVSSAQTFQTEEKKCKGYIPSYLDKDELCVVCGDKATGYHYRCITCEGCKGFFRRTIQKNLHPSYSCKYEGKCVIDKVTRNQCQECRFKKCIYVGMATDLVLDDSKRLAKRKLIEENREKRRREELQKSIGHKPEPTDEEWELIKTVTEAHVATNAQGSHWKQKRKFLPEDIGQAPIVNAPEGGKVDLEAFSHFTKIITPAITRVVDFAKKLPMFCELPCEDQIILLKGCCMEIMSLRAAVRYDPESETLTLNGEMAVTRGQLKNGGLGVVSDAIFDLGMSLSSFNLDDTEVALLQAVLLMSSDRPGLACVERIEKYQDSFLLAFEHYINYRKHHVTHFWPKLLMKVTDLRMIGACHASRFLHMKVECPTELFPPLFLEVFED
How it was run: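 In this cell-based screen, titrated compounds act on HEK 293 cells held in medium with 2% charcoal/dextran FBS, NEAA and pyruvate for 18 hrs at 37 C. Responses are expressed relative to T3 (10 nM) as 100% and basal DMSO as 0%.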

[20] = Primary qHTS for small molecule stabilizers of the endoplasmic reticulum resident proteome: Secreted ER Calcium Modulated Protein (SERCaMP) assay (AID 1508630); further: on the % scale 0 is the no-effect control and ±100 the full control effect
How it was run: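 GLuc-SERCaMP-expressing SH-SY5Y cells, pretreated 16 h with compound, are challenged with thapsigargin to empty ER calcium stores; after 4 h, coelenterazine is added directly to the medium and luminescence is imaged.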

COc1ccc([C@@H]2c3cc4c(cc3C(=O)[C@H](C)C2C)OCO4)cc1OC (stereo not given in full)
inactive: Potency [2] | Potency [3] | Potency [4] | outcome [5] | Potency [6]
active: Potency [1] 11.7 µM

C[C@H]1CC2[C@@H]3CCC4=CC(=O)C=C[C@]4(C)[C@@]3(F)[C@@H](O)C[C@]2(C)[C@@]1(O)C(=O)CO (stereo not given in full)
inactive: outcome [7] | Potency [8]

CN(CCOc1ccc(C[C@H](Nc2ccccc2C(=O)c2ccccc2)C(=O)O)cc1)c1ccccn1
active: Potency [12] 8.91 µM
inactive: Potency [9] | Potency [10] > 46 µM | Potency [11] | Potency [13] | outcome [14] | outcome [15] | activation [16] 2.06% | outcome [17] | activation [18] -13.2% | outcome [19] | Potency [20]
